Measured values published in PubChem BioAssay (NCATS).
“And” between values parts separate entries of the source, which are not always exact repeats. Identical values can stand only once. Results filed as inconclusive are left out. Values without a mark were called inactive. The source made the active and inactive calls. The call rests on the fitted dose curve; in most records, active means well fitted curve in the direction sought with a large enough effect; inconclusive means small, poorly fitted or top-dose-only effect, or another doubt; inactive means no such curve, though single readings can be large; an effect the other way counts as inactive or inconclusive.

Tests used:
[1] = target: Cellular tumor antigen p53 (Homo sapiens) (UniProt P04637); test: Primary qHTS for small molecule compounds that upregulate eGFP-tagged delta133p53alpha (in N-terminal) cells. (AID 2060322); conditions: NCI-H358 eGFP-delta133p53alpha fluorescence, 24 h; activation: active compounds read high; further: nearly all actives have a fitted effect of over 75% in size;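 on activation: cells pre-induced with doxycycline then dosed without doxycycline; 0% = DMSO vehicle and 100% = reference activator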
Method in brief: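 NCI-H358 cells pre-induced 24 h with 10 ng/ml doxycycline for eGFP-delta133p53alpha, plated dox-free and exposed 24 h at 37C to titrated compounds. Fixed, Hoechst-stained; gated GFP peak intensity by laser scanning cytometry, normalized to DMSO (0%) and 57.5 uM 5-azacytidine (100%).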

[2] = BET inhibitor-based combinations targeting novel dependencies in MECOM-rearranged (r) AML: SET-2 cell line (AID 2202231); conditions: SET-2 AML cells viability, CellTiter-Glo luminescence, 48 h; viability: active compounds read low, concentration not given here; further: nearly all actives have a fitted effect of over 35% in size;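 on viability: plate controls were DMSO treated cells for no effect and wells without cells for full effect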
Method in brief: (§1)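 Luminescent ATP readout (CellTiter-Glo) after 48 hr drug exposure gives viability. Curves span 11 concentrations and are normalized to DMSO and empty wells. Activity is reported as area under the curve and its Z-transform within each cell line.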

[3] = BET inhibitor-based combinations targeting novel dependencies in MECOM-rearranged (r) AML: OCI-AML3 cell line (AID 2202232); conditions: CellTiter-Glo luminescence, 48 h; Potency: OCI-AML3 viability; series mostly up to 46 µM; further: nearly all actives have a fitted effect of over 35% in size
Method in brief: as §1

[4] = BET inhibitor-based combinations targeting novel dependencies in MECOM-rearranged (r) AML: MV-4-11 cell line (AID 2202233); conditions: MV-4-11 AML viability, CellTiter-Glo luminescence, 48 h; series mostly up to 46 µM; further: nearly all actives have a fitted effect of over 45% in size
Method in brief: (§2)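 Luminescent ATP readout (CellTiter-Glo, 15 min at room temperature) after 48 hr drug exposure gave viability. Dose-response curves, normalized to DMSO and empty-well controls, were summarized as area under the curve and its mean-centred Z-score.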

[5] = BET inhibitor-based combinations targeting novel dependencies in MECOM-rearranged (r) AML: UCSD-AML1 cell line (AID 2202235); conditions: UCSD-AML1 AML cells viability, CellTiter-Glo, 48 h; series mostly up to 46 µM; further: nearly all actives have a fitted effect of over 40% in size
Method in brief: as §2

[6] = BET inhibitor-based combinations targeting novel dependencies in MECOM-rearranged (r) AML: HNT-34 cell line (AID 2202234); conditions: HNT-34 AML viability, CellTiter-Glo luminescence, 48 h; series mostly up to 46 µM; further: nearly all actives have a fitted effect of over 35% in size
Method in brief: as §2

[7] = BET inhibitor-based combinations targeting novel dependencies in MECOM-rearranged (r) AML: AML-194 cell line (AID 2202237; further: nearly all actives have a fitted effect of over 40% in size); conditions: AML-194 (MECOM-r AML) viability, CellTiter-Glo, 48 h; series mostly up to 46 µM
Method in brief: as §1

[8] = BET inhibitor-based combinations targeting novel dependencies in MECOM-rearranged (r) AML: AML-191 cell line (AID 2202236; further: nearly all actives have a fitted effect of over 35% in size); conditions: AML-191 viability, CellTiter-Glo luminescence, 48 h; series mostly up to 46 µM
Method in brief: as §1
Potency means the concentration at half of the fitted maximal effect.

Cellular tumor antigen p53 (Homo sapiens), sequence (P04637 whole entry, looked up): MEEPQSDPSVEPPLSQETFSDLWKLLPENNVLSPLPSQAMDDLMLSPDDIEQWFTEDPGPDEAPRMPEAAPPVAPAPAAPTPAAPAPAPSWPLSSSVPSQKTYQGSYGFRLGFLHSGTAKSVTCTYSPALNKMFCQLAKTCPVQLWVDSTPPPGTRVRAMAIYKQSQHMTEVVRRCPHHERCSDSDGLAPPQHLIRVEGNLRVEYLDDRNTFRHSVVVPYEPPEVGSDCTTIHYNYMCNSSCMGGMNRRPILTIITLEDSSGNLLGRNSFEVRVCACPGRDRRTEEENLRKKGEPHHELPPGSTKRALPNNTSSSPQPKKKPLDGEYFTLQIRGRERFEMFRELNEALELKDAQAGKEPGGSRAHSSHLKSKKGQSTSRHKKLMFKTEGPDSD

Row | Structure (SMILES) | activation [1] | viability [2] | Potency [3] | Potency [4] | Potency [5] | Potency [2] | Potency [6] | Potency [7] | Potency [8] | Potency [1]
1 | C[C@@H]1C[C@H]2[C@@H]3CCC4=CC(=O)C=C[C@]4(C)[C@@]3(F)[C@@H](O)C[C@]2(C)[C@@]1(O)C(=O)CO | -11.9% | 112% | inactive | inactive | inactive |  |  |  |  | 
2 | COc1cccc2c1C(=O)c1c(O)c3c(c(O)c1C2=O)C[C@@](O)(C(=O)CO)C[C@@H]3O[C@H]1C[C@H](N)[C@@H](O)[C@H](C)O1 | -26.9% |  | 148 nM (active) | 37.2 nM (active) | 132 nM (active) | 1180 nM (active) | 263 nM (active) | 417 nM (active) |  | 
3 | CCCN[C@H]1CCc2nc(N)sc2C1 | 9.21% and 7.7% | 116% | inactive | 934 nM (active) |  |  | inactive |  | inactive | 
4 | C[Se]CCC(N)C(=O)O (configuration not stated) | -7.89% | 105% | inactive | inactive | inactive |  | inactive | inactive |  | 
5 | C[C@](Cc1c[nH]c2ccccc12)(NC(=O)OC1C2CC3CC(C2)CC1C3)C(=O)NC[C@H](NC(=O)CCC(=O)O)c1ccccc1 (some centres not stated) | 8.58% | 110% | inactive | inactive |  |  | inactive | inactive |  | 
6 | Cc1ccc(C(=O)Nc2cccc(C(F)(F)F)c2)cc1Nc1nc(-c2cccnc2)nc2c1cnn2C | 9.99% |  | 8330 nM (active) | 16600 nM (active) |  | 20900 nM (active) | 9340 nM (active) | 10500 nM (active) | 8330 nM (active) | 
7 | NC[C@H]1O[C@H](O[C@@H]2[C@@H](O)[C@@H](O[C@H]3O[C@H](CO)[C@@H](O)[C@H](N)[C@@H]3O)[C@H](N)C[C@@H]2N)[C@H](O)[C@@H](O)[C@H]1O | 5.09% | 111% | inactive | inactive |  |  | inactive | inactive | inactive | 
8 | Cc1noc(-c2ccc(CSCCC(=O)O)cc2)c1NC(=O)OC(C)c1ccccc1Cl (configuration not stated) | -1.99% | 114% | inactive | inactive |  |  | inactive | inactive | inactive | 
9 | C[C@@H](Oc1cc(-n2cnc3ccc(CN4CCN(C)CC4)cc32)sc1C(N)=O)c1ccccc1C(F)(F)F | 2.47% |  | 46.8 nM (active) | 105 nM (active) | 118 nM (active) | 105 nM (active) |  |  | 93.4 nM (active) | 
10 | C#C[C@]1(O)CC[C@H]2[C@@H]3CCc4cc(OC)ccc4[C@H]3CC[C@@]21C | -5.08% | 117% | inactive | inactive | inactive |  | inactive | inactive |  | 
11 | C[C@]12C=CC(=O)C=C1CC[C@@H]1[C@@H]2C(=O)C[C@@]2(C)[C@H]1CC[C@]2(O)C(=O)CO | -20.1% and 2.21% | 109% | inactive | inactive |  |  | inactive | inactive | inactive | 
12 | CN[C@@H]1CN(c2ccc3c(=O)c(C(=O)O)cn(-c4nccs4)c3n2)C[C@@H]1OC | 8.83% |  | 1150 nM (active) | 323 nM (active) |  | 3230 nM (active) | 1150 nM (active) | 1290 nM (active) | 1820 nM (active) | 
13 | O=C(NCCO[N+](=O)[O-])c1cccnc1 | -0.853% and 0.837% | 114% | inactive | 4680 nM (active) | inactive |  |  | inactive | inactive | 
14 | COCCCN1CCC(NC(=O)c2cc(Cl)c(N)c3c2OCC3)CC1 | -6.16% | 118% | inactive | inactive | inactive |  |  | inactive | inactive | 
15 | CCCCCCCCCCCCc1ccc(S(=O)(=O)Nc2nncs2)cc1 | -6.63% | 118% | inactive |  | inactive |  | inactive |  | inactive | 
16 | CN1CCCN=C1/C=C/c1cccs1 | -2.82% | 73.8% | inactive | inactive | 2950 nM (active) |  |  | inactive |  | 
17 | COc1cccc2c1C(=O)c1c(O)c3c(c(O)c1C2=O)C[C@@](O)(C(=O)CO)C[C@@H]3O[C@H]1C[C@H](N)[C@H](O)[C@H](C)O1 |  |  | 46.8 nM (active) | 37.2 nM (active) | 93.4 nM (active) | 833 nM (active) |  | 186 nM (active) | 186 nM (active) | 12300 nM (active)
18 | CC(C)(Cc1ccc2ccccc2c1)NC[C@@H](O)COc1cccc(Cl)c1C#N | 19.8% |  | 16600 nM (active) | 16600 nM (active) |  | 18600 nM (active) |  | 10500 nM (active) | 10500 nM (active) | 
19 | Cn1c(=O)c(Oc2ccc(F)cc2F)cc2cnc(NC3CCOCC3)nc21 | -33.7% | 115% | inactive |  | inactive |  | inactive | inactive | inactive | 
20 | Cc1cccc(-c2nn(C(=S)Nc3ccccc3)cc2-c2ccnc3ccccc23)n1 | 44.1% | 97.5% | inactive | inactive | inactive |  |  | inactive | inactive | 
